The results in this text go back to PubChem BioAssay.

Assay [1] in a line: antimalarial activity against Dd2 strain (AID 2302;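 active means growth inhibition above 50% at the single 2 µM test dose, taken to imply half-maximal potency below 2 µM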;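 further: 0% = DMSO untreated growth and 100% = chloroquine plus artemisinin killed control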). As to conditions: P. falciparum Dd2 in RBCs, LDH growth readout, 72 h; at 2 µM; hits give high values.
Assay [2] in a line: human hepatoma cell viability loss – ATP luminescence, cytotoxicity control for P. falciparum antimalarial project, primary screen (AID 2303;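 active means inhibition above 50%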;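 further: 0% = DMSO wells and 100% = digitonin-killed cells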). As to conditions: HepG2 viability, 24-48 h, at 10 µM, hits give high values.
Assay [3] deals with L-lactate dehydrogenase (Plasmodium falciparum (isolate CDC / Honduras)) (UniProt Q27743). Kind of assay: PfLDH activity inhibition – cell lysate, 3D7 strain, counter-screen for P. falciparum growth inhibition project (AID 2304).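 Further: 0% = vehicle and 100% = reference inhibitor.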 As to conditions: P. falciparum 3D7 crude extract, LDH APAD/NBT absorbance; at 2 µM; hits give high values.
A short description of assay [4]: inhibition of 3D7 malaria parasite growth – strain 3D7 (AID 2306).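 Further: 0% = DMSO wells and 100% = chloroquine plus artemisinin control wells.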 As to conditions: P. falciparum 3D7 erythrocytic growth, LDH absorbance, 72 h; at 2 µM; hits give high values.
Assay [5] has as its target Calcium-dependent protein kinase 1 (Plasmodium falciparum (isolate 3D7)) (UniProt P62344). Nature of the assay: PfCDPK1 kinase inhibitors, biochemical, TCAMS library (AID 1159585; cut-off not given, nearly all actives have IC50 up to about 0.98 µM;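 further: inhibitors leave more ATP so luminescence rises with inhibition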). As to conditions: recombinant PfCDPK1, Kinase-Glo ATP depletion luminescence. On the technique in general: In Kinase-Glo more light means more ATP remaining.
Assay [6] addresses Plasmodium falciparum protein kinase 6 (PK6, PF3D7_1337100) (UniProt Q8IDW1). Nature of the assay: PfPK6 kinase inhibitors, biochemical, TCAMS library (AID 1159586). To be noted: recombinant PfPK6, Kinase-Glo ATP depletion luminescence.
The target in assay [7] is Protein kinase 7 (PK7), Plasmodium falciparum 3D7 (PF3D7_0213400) (UniProt Q7YTF7). Nature of the assay: inhibition of Plasmodium PK7 catalytic activity – biochemical, TCAMS antimalarial set, Kinase-Glo luminescence (AID 1159587). To be noted: recombinant PfPK7, Kinase-Glo ATP depletion luminescence.
Assay [8] has as its target Calcium-dependent protein kinase 4 (Plasmodium falciparum (isolate 3D7)) (UniProt Q8IBS5). Nature of the assay: PfCDPK4 kinase inhibitors, biochemical, TCAMS library (AID 1159588; cut-off not given, nearly all actives have IC50 up to about 0.91 µM). As to conditions: recombinant PfCDPK4, Kinase-Glo ATP depletion luminescence.

Values without a mark were called inactive. For some of these results: Results with a measured potency or affinity are listed apart. Calls of active or inactive are those of the source. Unless noted, how the calls were made is not given here.

Usually inhibition stands for the change of the read-out against control, counted positive when it falls.

Calcium-dependent protein kinase 4 (Plasmodium falciparum (isolate 3D7)), sequence (Q8IBS5 whole entry, looked up): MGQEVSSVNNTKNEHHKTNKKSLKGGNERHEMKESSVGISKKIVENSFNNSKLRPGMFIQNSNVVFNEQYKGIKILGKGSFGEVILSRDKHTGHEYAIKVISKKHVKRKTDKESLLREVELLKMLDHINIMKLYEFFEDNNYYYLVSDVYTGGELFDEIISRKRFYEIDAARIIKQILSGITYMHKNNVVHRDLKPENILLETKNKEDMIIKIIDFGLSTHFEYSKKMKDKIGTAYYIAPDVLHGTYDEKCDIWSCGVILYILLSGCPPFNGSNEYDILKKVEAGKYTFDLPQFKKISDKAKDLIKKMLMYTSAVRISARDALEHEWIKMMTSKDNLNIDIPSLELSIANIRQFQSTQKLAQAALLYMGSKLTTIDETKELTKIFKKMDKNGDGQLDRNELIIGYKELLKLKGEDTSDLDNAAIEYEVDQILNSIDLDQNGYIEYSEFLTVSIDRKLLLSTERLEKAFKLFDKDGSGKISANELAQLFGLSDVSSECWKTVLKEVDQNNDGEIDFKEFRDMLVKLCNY
Protein kinase 7 (PK7), Plasmodium falciparum 3D7 (PF3D7_0213400), sequence (Q7YTF7 1-343): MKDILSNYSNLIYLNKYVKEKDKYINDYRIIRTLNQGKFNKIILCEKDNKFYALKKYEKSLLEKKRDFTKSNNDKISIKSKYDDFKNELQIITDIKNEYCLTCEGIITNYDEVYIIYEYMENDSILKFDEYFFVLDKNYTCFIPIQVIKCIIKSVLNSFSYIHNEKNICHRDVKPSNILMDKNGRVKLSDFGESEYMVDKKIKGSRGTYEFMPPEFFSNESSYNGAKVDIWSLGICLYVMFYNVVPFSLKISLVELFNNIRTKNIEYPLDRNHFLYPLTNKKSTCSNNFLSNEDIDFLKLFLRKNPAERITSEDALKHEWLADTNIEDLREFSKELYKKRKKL
Plasmodium falciparum protein kinase 6 (PK6, PF3D7_1337100), sequence (Q8IDW1 1-305): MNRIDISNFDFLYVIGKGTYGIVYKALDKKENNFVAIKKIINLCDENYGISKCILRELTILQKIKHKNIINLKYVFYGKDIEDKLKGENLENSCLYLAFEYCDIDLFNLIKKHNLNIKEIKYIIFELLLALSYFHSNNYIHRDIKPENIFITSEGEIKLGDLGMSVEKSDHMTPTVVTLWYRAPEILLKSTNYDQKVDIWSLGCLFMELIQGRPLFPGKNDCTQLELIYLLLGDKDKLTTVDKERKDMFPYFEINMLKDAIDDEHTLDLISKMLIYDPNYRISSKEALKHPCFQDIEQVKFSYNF
L-lactate dehydrogenase (Plasmodium falciparum (isolate CDC / Honduras)), sequence (Q27743 whole entry, looked up): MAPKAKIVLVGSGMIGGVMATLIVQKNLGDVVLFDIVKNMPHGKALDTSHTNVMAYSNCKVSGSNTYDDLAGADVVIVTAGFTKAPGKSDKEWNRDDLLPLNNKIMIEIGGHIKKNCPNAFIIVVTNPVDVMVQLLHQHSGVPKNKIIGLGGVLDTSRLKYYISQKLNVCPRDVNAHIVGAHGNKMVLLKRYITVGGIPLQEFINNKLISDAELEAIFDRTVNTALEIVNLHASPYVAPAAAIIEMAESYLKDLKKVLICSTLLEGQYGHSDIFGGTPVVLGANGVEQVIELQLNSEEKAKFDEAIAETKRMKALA
Calcium-dependent protein kinase 1 (Plasmodium falciparum (isolate 3D7)), sequence (P62344 whole entry, looked up): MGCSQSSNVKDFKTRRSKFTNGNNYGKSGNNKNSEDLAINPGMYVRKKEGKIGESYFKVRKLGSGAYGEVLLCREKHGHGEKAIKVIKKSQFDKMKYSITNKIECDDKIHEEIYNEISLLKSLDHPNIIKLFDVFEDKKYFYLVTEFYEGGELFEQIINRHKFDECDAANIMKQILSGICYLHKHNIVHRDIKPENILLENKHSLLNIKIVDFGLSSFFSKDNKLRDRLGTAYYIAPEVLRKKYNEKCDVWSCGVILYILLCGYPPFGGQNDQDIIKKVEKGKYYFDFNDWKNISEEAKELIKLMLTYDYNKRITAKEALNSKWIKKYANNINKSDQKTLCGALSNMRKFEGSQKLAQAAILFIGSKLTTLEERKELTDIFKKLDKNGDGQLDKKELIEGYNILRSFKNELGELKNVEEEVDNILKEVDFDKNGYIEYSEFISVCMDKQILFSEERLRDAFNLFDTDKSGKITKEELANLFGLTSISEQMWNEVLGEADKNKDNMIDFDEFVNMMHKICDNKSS

For `N=c1n(CCN2CCCC2)c2ccccc2n1CC(O)c1ccc(Cl)c(Cl)c1` (stereo not given), the growth inhibition in assay [1] was 6%; in assay [4], 100% (active). Besides, the inhibition is 36% in assay [2] and 5% in assay [3]. The result in assay [5], in assay [6], in assay [7] and in assay [8] was inactive.

With `O=C(C=Cc1cc([N+](=O)[O-])ccc1Cl)N1CCC(CCN2CCC(c3c[nH]c4ccccc34)CC2)CC1`, the growth inhibition in assay [1] was 26%; in assay [4], 92% (active). The figures for the inhibition in assay [2] and in assay [3] were 25% and -2%, respectively. For the same molecule, the outcome in assay [5], in assay [6], in assay [7] and in assay [8] was inactive.

As to `Cc1ccc(NC(=O)c2cccc(C#N)c2)cc1-c1ccc(C(=O)Nc2ccncc2)cc1`, the growth inhibition was 64% (active) in assay [1] and 94% (active) in assay [4]. Besides, the inhibition was 38% in assay [2] and -1% in assay [3]. Besides, the outcome in assay [5], in assay [6], in assay [7] and in assay [8] was inactive.

On to `CCCCOc1cc(CNCCCCCCNCc2cc(OCCCC)cc3ccccc23)c2ccccc2c1`, for which the growth inhibition is 92% (active) in assay [1] and 101% (active) in assay [4]. In addition, the inhibition in assay [2] was 99% (active); in assay [3], -5%. The outcome in assay [5], in assay [6], in assay [7] and in assay [8] was inactive.

For `O=C(Nc1ccc(Cl)cc1)Nc1ccc(-c2ccc(-c3nc4ccccc4[nH]3)cc2)cc1`, the growth inhibition was 99% (active) in assay [1] and 101% (active) in assay [4]. In addition, the inhibition is 47% in assay [2] and 0% in assay [3]. Further, the outcome in assay [5], in assay [6], in assay [7] and in assay [8] was inactive.

Regarding `CCN(CC)CCN(Cc1ccc(-c2ccc(C(F)(F)F)cc2)cc1)C(=O)Cn1c(CCc2cccc(F)c2F)nc(=O)c2cccnc21`, the growth inhibition in assay [1] was 89% (active); in assay [4], 101% (active). Further, the figures for the inhibition in assay [2] and in assay [3] were 75% (active) and 2%, respectively. In addition, the outcome in assay [5], in assay [6], in assay [7] and in assay [8] was inactive.

Regarding `Cc1nc2nc(N)nc(N)c2c(C)c1Cc1cccc(C#N)c1`, the growth inhibition in assay [1] is 1%; in assay [4] it was 97% (active). Also, the inhibition is 64% (active) in assay [2] and 1% in assay [3]. Also, the result in assay [5], in assay [6], in assay [7] and in assay [8] was inactive.

With `Cc1cc2ncn(-c3nccc(NCc4ccc(F)c(C)c4)n3)c2cc1C`, the growth inhibition is 82% (active) in assay [1] and 90% (active) in assay [4]. For the same molecule, the inhibition in assay [2] was 10%; in assay [3], -3%. The outcome in assay [5], in assay [6], in assay [7] and in assay [8] was inactive.

Take `CCOc1ccccc1CNc1nccc(NCCc2cn(C)c3ccccc23)n1`: the growth inhibition is 62% (active) in assay [1] and 98% (active) in assay [4]. For the same molecule, the values for the inhibition in assay [2] and in assay [3] were 27% and -4%, respectively. Moreover, the result in assay [5], in assay [6], in assay [7] and in assay [8] was inactive.

For the molecule `O=c1cc(NCCCNCc2cccc(Oc3ccccc3)c2)[nH]c2ccccc12`, the growth inhibition in assay [1] was 67% (active); in assay [4], 93% (active). The inhibition in assay [2] is -4%; in assay [3] it was -1%. The outcome in assay [5], in assay [6], in assay [7] and in assay [8] was inactive.

On to `Nc1nc(N)c2c(Oc3cccnc3)cccc2n1`, for which the figures for the growth inhibition in assay [1] and in assay [4] were -1% and 93% (active), respectively. The inhibition was 65% (active) in assay [2] and 6% in assay [3]. The result in assay [5], in assay [6], in assay [7] and in assay [8] was inactive.

Consider `COc1ccc2nccc([C@@H](O)CN3CCC(NCc4cc5c(F)ccc(F)c5[nH]4)CC3)c2c1`, for which the results for the growth inhibition in assay [1] and in assay [4] were 67% (active) and 100% (active), respectively. Further, the results for the inhibition in assay [2] and in assay [3] were 29% and 0%, respectively. The outcome in assay [5], in assay [6], in assay [7] and in assay [8] was inactive.

Take `COc1cccc(CN2CCCN(Cc3cccc(NC(=O)c4ccc(-c5ccccc5)cc4)c3)CC2)c1`: the growth inhibition in assay [1] is 8%; in assay [4] it was 86% (active). Further, the figures for the inhibition in assay [2] and in assay [3] were 35% and -1%, respectively. For the same molecule, the result in assay [5], in assay [6], in assay [7] and in assay [8] was inactive.

With `O=c1cc(-c2ccc3ccccc3c2)[nH]c2ccccc12`, the growth inhibition is 44% in assay [1] and 81% (active) in assay [4]. Besides, the inhibition is 25% in assay [2] and -3% in assay [3]. Moreover, the outcome in assay [5], in assay [6], in assay [7] and in assay [8] was inactive.

In the case of `Cc1cccc2[nH]c(-c3ccc(-c4cccc(NC(=O)C(C)CN5CCN(C)CC5)c4)s3)nc12` (stereo not given), the growth inhibition is 75% (active) in assay [1] and 97% (active) in assay [4]. The inhibition was 11% in assay [2] and -6% in assay [3]. Also, the outcome in assay [5], in assay [6], in assay [7] and in assay [8] was inactive.

In the case of `CN(C)C(=NCCCCCCN=C(NC(N)=NCc1ccc(Cl)c(Cl)c1)N(C)C)NC(N)=NCc1ccc(Cl)c(Cl)c1`, the growth inhibition in assay [1] is 99% (active); in assay [4], 93% (active). Besides, the inhibition was 20% in assay [2] and -9% in assay [3]. Also, the outcome in assay [5], in assay [6], in assay [7] and in assay [8] was inactive.

`COc1ccc(-c2nc(NC(=O)Cc3ccc(OC)c(OC)c3)sc2C)cc1`: the growth inhibition in assay [1] was 22%; in assay [4], 93% (active). Moreover, the inhibition is 33% in assay [2] and -2% in assay [3]. Further, the result in assay [5], in assay [6], in assay [7] and in assay [8] was inactive.

Consider `Cc1ccc(S(C)(=O)=O)cc1/C=C/C(=O)O`, for which the growth inhibition was 1% in assay [1] and 96% (active) in assay [4]. Besides, the inhibition in assay [2] was -7%; in assay [3], 4%. Further, the result in assay [5], in assay [6], in assay [7] and in assay [8] was inactive.

For the molecule `COc1ccc(CCCN2C(=O)C(c3ccccc3)(c3ccccc3)N=C2N)cc1`, the results for the growth inhibition in assay [1] and in assay [4] were 76% (active) and 94% (active), respectively. For the same molecule, the inhibition in assay [2] was 21%; in assay [3] it was 5%. In addition, the outcome in assay [5], in assay [6], in assay [7] and in assay [8] was inactive.

As for `CC(CN1CCN(C)CC1)C(=O)Nc1ccc(-c2cccc(-c3nc4ccc(C(F)(F)F)cc4[nH]3)c2)cc1` (stereo not given), the growth inhibition in assay [1] was 96% (active); in assay [4], 99% (active). The inhibition in assay [2] was 16%; in assay [3], -6%. The result in assay [5], in assay [6], in assay [7] and in assay [8] was inactive.
